In PubChem BioAssay (EPA / NIEHS) one finds outcome and AC50 data, which are given here for six compounds.

Calls of active or inactive are those of the source. The calls were made as follows: active = hit-call score of the fitted dose curve at least 0.9, where 1 is the maximum; inactive = score below 0.9.

What all share (conditions): mRNA level, 48 h; actives raise or lower the signal
Read-out in test [1]: ABC Transporter (ABCC3), ABCC3 (gene 8714)
Briefly: LTEA_HepaRG_ABCC3: Life Technologies and Expression Analysis (LTEA) Assay for ABC Transporter (ABCC3) using HepaRG (AID 2283462). The procedure, abridged:
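Transcript level by TaqMan qRT-PCR, normalised to three housekeeping genes, fitted in both directions relative to vehicle. Chemicals tested in duplicate at eight half-log concentrations up to 100 uM for 48 h on HepaRG cells (0.5% DMSO).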

Read-out in test [2]: ABC Transporter (ABCB11), ABCB11 (gene 8647)
Briefly: LTEA_HepaRG_ABCB11: Life Technologies and Expression Analysis (LTEA) Assay for ABC Transporter (ABCB11) using HepaRG (AID 2283463). In a few lines: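 ABCB11 transcript levels quantified by TaqMan qRT-PCR against three housekeeping genes after 48 h chemical exposure of HepaRG cultures. Concentrations up to 100 uM in half-log steps, 0.5% DMSO vehicle; both induction and suppression scored.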

Read-out in test [3]: ABC Transporter (ABCC2), ABCC2 (gene 1244)
Briefly: LTEA_HepaRG_ABCC2: Life Technologies and Expression Analysis (LTEA) Assay for ABC Transporter (ABCC2) using HepaRG (AID 2283464). In a few lines:
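Endpoint is ABCC2 transcript level from qRT-PCR, normalized to three housekeeping genes and fitted bidirectionally relative to DMSO. Human HepaRG cells received test chemical for 48 h at up to 100 uM (8 points, half-log steps, 0.5% DMSO), duplicate wells.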

Read-out in test [4]: Broad substrate specificity ATP-binding cassette transporter ABCG2 (Homo sapiens) (UniProt Q9UNQ0)
The test is described as follows: LTEA_HepaRG_ABCG2: Life Technologies and Expression Analysis (LTEA) Assay for ABC Transporter (ABCG2) using HepaRG (AID 2283465). In a few lines:
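ABCG2 transcript was quantified by TaqMan qRT-PCR against three housekeeping genes in HepaRG cells. Cells were treated in duplicate for 48 h across an 8-point half-log series up to 100 uM, with 0.5% DMSO vehicle. Gain or loss versus DMSO was fit.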

Read-out in test [5]: ATP-citrate lyase (ACLY), ACLY (gene 47)
The test is described as follows: LTEA_HepaRG_ACLY: Life Technologies and Expression Analysis (LTEA) Assay for ATP-citrate lyase (ACLY) using HepaRG (AID 2283466). The procedure, abridged: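 ACLY mRNA quantified by qRT-PCR on Fluidigm arrays against three housekeeping genes, after 48 h chemical treatment of HepaRG cells (top concentration 100 uM, half-log steps, 0.5% DMSO vehicle). Up- or down-regulation fitted relative to DMSO.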

Read-out in test [6]: Peroxisomal acyl-coenzyme A oxidase 1 (ACOX1) gene, ACOX1 (gene 51)
The test is described as follows: LTEA_HepaRG_ACOX1: Life Technologies and Expression Analysis (LTEA) Assay for Peroxisomal acyl-coenzyme A oxidase 1 (ACOX1) gene using HepaRG (AID 2283467). In a few lines: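 ACOX1 transcript levels were quantified by TaqMan qRT-PCR against three housekeeping genes after 48 h chemical exposure of differentiated human HepaRG cells. Exposure used eight half-log steps topping at 100 uM, 0.5% DMSO vehicle, in duplicate. Bidirectional curve fits were made relative to DMSO.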

Read-out in test [7]: Alkaline Phosphatase, Placental (ALPP) gene, ALPP (gene 250)
The test is described as follows: LTEA_HepaRG_ALPP: Life Technologies and Expression Analysis (LTEA) Assay for Alkaline Phosphatase, Placental (ALPP) gene using HepaRG (AID 2283468).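 As to AC50: differentiated human HepaRG liver cells in serum-free induction medium.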 The procedure, abridged:
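ALPP transcript level, measured by qRT-PCR and normalized to three housekeeping genes (ACTB, GAPDH, POLR2A), after 48 h dosing of differentiated HepaRG in serum-free induction medium. Top concentration 100 uM with half-log dilutions (8 points, 0.5% DMSO, duplicates); bidirectional fitting relative to DMSO.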

Read-out in test [8]: Bcl-2 (BAX) gene, BAX (gene 581)
Briefly: LTEA_HepaRG_BAX: Life Technologies and Expression Analysis (LTEA) Assay for Bcl-2 (BAX) gene using HepaRG (AID 2283470). The procedure, abridged:
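Cells were thawed, plated for 48 h, moved to serum-free induction medium and dosed for 48 h (highest concentration 100 uM, half-log steps, 0.5% DMSO). Total RNA was then analysed for BAX expression by qRT-PCR.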

Read-out in test [9]: adenosine kinase (ADK) gene, ADK (gene 132)
The test is described as follows: LTEA_HepaRG_ADK: Life Technologies and Expression Analysis (LTEA) Assay for adenosine kinase (ADK) gene using HepaRG (AID 2283471). In a few lines:
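Read-out is ADK transcript level measured by qRT-PCR and normalised to three housekeeping genes. Cells are human HepaRG, dosed for 48 h at up to 100 uM in 0.5% DMSO. Gain or loss of signal is fitted against DMSO controls.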

Read-out in test [10]: Alpha-fetoprotein (AFP) gene, AFP (gene 174)
The test is described as follows: LTEA_HepaRG_AFP: Life Technologies and Expression Analysis (LTEA) Assay for Alpha-fetoprotein (AFP) gene using HepaRG (AID 2283472). The procedure, abridged:
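Chemicals were tested on differentiated HepaRG cells for 48 hours at eight concentrations up to 100 uM, with 0.5% DMSO as vehicle. AFP expression was then quantified by qRT-PCR and analyzed for gain or loss relative to DMSO.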

Read-out in test [11]: BCL2L11 (gene 10018)
Briefly: LTEA_HepaRG_BCL2L11: Life Technologies and Expression Analysis (LTEA) Assay for Bcl-2 (BCL2L11) gene using HepaRG (AID 2283473). The procedure, abridged: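 BCL2L11 transcript levels are measured by Fluidigm qRT-PCR, normalized to three housekeeping genes. HepaRG cultures were plated 48 h, then treated 48 h with test chemical (top 100 uM, half-log, 0.5% DMSO vehicle); curves were fitted bidirectionally against DMSO.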

Read-out in test [12]: Apolipoprotein A-V (APOA5) gene, APOA5 (gene 116519)
The test is described as follows: LTEA_HepaRG_APOA5: Life Technologies and Expression Analysis (LTEA) Assay for Apolipoprotein A-V (APOA5) gene using HepaRG (AID 2283474). The procedure, abridged:
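APOA5 transcript levels were quantified by qRT-PCR, normalized to three housekeeping genes, after 48 h chemical treatment of HepaRG cells (8 points, 100 uM maximum, half-log steps, 0.5% DMSO). Curves fitted in both directions against vehicle.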

Read-out in test [13]: Apoptosis regulator Bcl-2 (Homo sapiens) (UniProt P10415)
Briefly: LTEA_HepaRG_BCL2: Life Technologies and Expression Analysis (LTEA) Assay for Bcl-2 gene using HepaRG (AID 2283475). In a few lines:
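Plated human HepaRG cells are exposed to test chemicals for 48 h across eight concentrations from 100 uM downward in half-log steps (0.5% DMSO). BCL2 expression is then measured by qRT-PCR with housekeeping normalisation and fitted bidirectionally against vehicle.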

Read-out in test [14]: Caspase-3 (Homo sapiens) (UniProt P42574)
Briefly: LTEA_HepaRG_CASP3: Life Technologies and Expression Analysis (LTEA) Assay for cysteine-aspartic acid protease (CASP3) using HepaRG (AID 2283477). In a few lines:
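Expression of CASP3 was quantified by TaqMan qRT-PCR against three housekeeping genes (ACTB, GAPDH, POLR2A), bidirectionally versus 0.5% DMSO. HepaRG cultures received compounds in duplicate, top 100 uM with half-log steps, for 48 h in serum-free induction medium.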

Read-out in test [15]: Cytochrome P450 (CYP24A1), CYP24A1 (gene 1591)
The test is described as follows: LTEA_HepaRG_CYP24A1: Life Technologies and Expression Analysis (LTEA) Assay for Cytochrome P450 (CYP24A1) using HepaRG (AID 2283478). In a few lines:
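mRNA of CYP24A1 quantified by TaqMan qRT-PCR (ACTB/GAPDH/POLR2A normalization) after 48 h chemical exposure of HepaRG cells, top concentration 100 uM, half-log steps, 0.5% DMSO vehicle, duplicates. Curves fitted bidirectionally against DMSO baseline.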

Read-out in test [16]: Cytochrome P450 (CYP1A2), CYP1A2 (gene 1544)
The test is described as follows: LTEA_HepaRG_CYP1A2: Life Technologies and Expression Analysis (LTEA) Assay for Cytochrome P450 (CYP1A2) using HepaRG (AID 2283479). In a few lines:
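CYP1A2 transcript measured by TaqMan qRT-PCR against three housekeeping genes after 48-hour chemical exposure of HepaRG cells. Eight-point half-log series topping at 100 uM in 0.5% DMSO, duplicates; gain or loss fitted relative to vehicle.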

Read-out in test [17]: Cytochrome P450 (CYP2B6), CYP2B6 (gene 1555)
Briefly: LTEA_HepaRG_CYP2B6: Life Technologies and Expression Analysis (LTEA) Assay for Cytochrome P450 (CYP2B6) using HepaRG (AID 2283481). In a few lines:
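CYP2B6 transcript level quantified by qRT-PCR against three housekeeping genes, fitted bidirectionally relative to DMSO. HepaRG cultures received chemicals for 48 h, 8-point half-log series from 100 uM in 0.5% DMSO, duplicate wells, serum-free induction medium.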

Read-out in test [18]: cysteine-aspartic acid protease (CASP8), CASP8 (gene 841)
The test is described as follows: LTEA_HepaRG_CASP8: Life Technologies and Expression Analysis (LTEA) Assay for cysteine-aspartic acid protease (CASP8) using HepaRG (AID 2283480). In a few lines:
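CASP8 transcript measured by TaqMan qRT-PCR with ACTB/GAPDH/POLR2A normalization, after 48 h chemical exposure of HepaRG cells in serum-free induction medium. Eight concentrations, top 100 uM, half-log steps, 0.5% DMSO vehicle; fits in both directions versus DMSO.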

Chain of Broad substrate specificity ATP-binding cassette transporter ABCG2 (Homo sapiens) (Q9UNQ0 whole entry, looked up): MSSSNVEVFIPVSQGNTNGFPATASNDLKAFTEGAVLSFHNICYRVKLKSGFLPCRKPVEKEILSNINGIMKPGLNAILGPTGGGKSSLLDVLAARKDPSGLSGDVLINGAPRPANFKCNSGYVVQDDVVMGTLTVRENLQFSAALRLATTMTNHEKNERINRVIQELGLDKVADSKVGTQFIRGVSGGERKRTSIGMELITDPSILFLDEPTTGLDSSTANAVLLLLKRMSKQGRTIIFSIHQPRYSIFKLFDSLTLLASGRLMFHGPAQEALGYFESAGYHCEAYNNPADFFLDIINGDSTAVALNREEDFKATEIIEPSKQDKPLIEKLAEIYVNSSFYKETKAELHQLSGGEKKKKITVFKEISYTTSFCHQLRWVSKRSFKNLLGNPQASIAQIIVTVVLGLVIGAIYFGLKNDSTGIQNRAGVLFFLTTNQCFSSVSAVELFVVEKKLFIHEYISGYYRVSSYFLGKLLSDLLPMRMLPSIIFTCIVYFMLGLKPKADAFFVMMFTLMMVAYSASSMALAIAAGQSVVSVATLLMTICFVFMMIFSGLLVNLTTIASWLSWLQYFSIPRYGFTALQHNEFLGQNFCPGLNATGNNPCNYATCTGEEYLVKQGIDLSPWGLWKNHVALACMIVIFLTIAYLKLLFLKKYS
Chain of Apoptosis regulator Bcl-2 (Homo sapiens) (P10415 whole entry, looked up): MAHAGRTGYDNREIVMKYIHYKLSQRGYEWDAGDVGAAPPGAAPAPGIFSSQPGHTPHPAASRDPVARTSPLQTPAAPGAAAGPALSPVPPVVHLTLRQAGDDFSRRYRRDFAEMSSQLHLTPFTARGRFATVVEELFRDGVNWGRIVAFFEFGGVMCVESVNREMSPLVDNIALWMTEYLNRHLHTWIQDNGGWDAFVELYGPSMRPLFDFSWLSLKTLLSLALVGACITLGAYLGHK
Chain of Caspase-3 (Homo sapiens) (P42574 whole entry, looked up): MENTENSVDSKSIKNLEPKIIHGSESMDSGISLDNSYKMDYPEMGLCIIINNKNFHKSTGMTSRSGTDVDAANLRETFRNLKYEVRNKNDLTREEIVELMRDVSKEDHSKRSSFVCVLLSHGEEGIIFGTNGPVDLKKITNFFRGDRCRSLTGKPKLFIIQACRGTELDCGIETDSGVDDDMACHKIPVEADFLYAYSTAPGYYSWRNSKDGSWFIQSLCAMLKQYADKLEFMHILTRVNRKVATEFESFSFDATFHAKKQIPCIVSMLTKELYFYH

The AC50 is the concentration giving half of the maximal activity seen. Consider `O=C(O)c1cc(Oc2ccc(C(F)(F)F)cc2Cl)ccc1[N+](=O)[O-]`, for which the outcome in [1], in [2], in [5], in [7], in test [8] and in test [9] was inactive. Besides, the compound was called inactive in test [10], in test [11], in test [12], in [13], in test [14] and in test [15]. Moreover, in test [16], the compound was called inactive. In addition, the AC50 is 50 µM (active) in test [3], 2.98 µM (active) in [4], 28.4 µM (active) in test [6] and 50 µM (active) in test [17].

With `C=C(C)[C@H]1Cc2c(ccc3c2O[C@@H]2COc4cc(OC)c(OC)cc4[C@@H]2C3=O)O1`, the outcome in test [1], in [5], in test [9], in test [14], in test [15] and in [18] was inactive. The half-maximal activity concentration (AC50) was 7.9 µM (active) in [2]; 15.2 µM (active) in test [3]; 1.18 µM (active) in [4]; 11.7 µM (active) in [6]; 0.384 µM (active) in test [7]; 6.55 µM (active) in test [8]. Besides, the AC50 in [10] is 0.985 µM (active); in test [11], 1.07 µM (active); in [12], 12.9 µM (active); in [13], 2.94 µM (active); in [16], 0.679 µM (active); in test [17] it was 0.5 µM (active).

Regarding `CSc1nc(NC(C)C)nc(NC(C)C)n1`, the result in test [1], in [3], in test [4], in [5], in test [6] and in test [8] was inactive. The outcome in [9], in test [11], in [13], in test [14], in [15] and in [16] was inactive. Also, in [18], the result was inactive. In addition, the AC50 was 56.7 µM (active) in test [2], 50 µM (active) in [10], 50 µM (active) in test [12] and 1.31 µM (active) in test [17].

Take `CC1(C(=O)Nc2ccc(O)c(Cl)c2Cl)CCCCC1`: the call in test [1], in test [2], in test [3], in [4], in test [5] and in [6] was inactive. For the same compound, the call in [7], in test [8], in [9], in test [10], in test [11] and in test [12] was inactive. Besides, the call in test [13], in test [14], in test [15], in [16], in test [18] and in test [17] was inactive.

On to `C[N+]1(C)CCCCC1`, for which the result in test [1], in [2], in [3], in test [4], in test [5] and in [6] was inactive. Further, the outcome in test [7], in test [8], in test [9], in [10], in test [11] and in test [12] was inactive. In addition, the compound was called inactive in test [13], in [14], in test [15], in test [16] and in [17].

Turning to `CNC(=O)ON=C(SC)C(=O)N(C)C`, the compound was classed as inactive in [1], in [2], in test [3], in test [4], in [5] and in test [6]. Also, the result in test [7], in test [8], in test [9], in [10], in test [11] and in [12] was inactive. The compound was classed as inactive in test [13], in [14], in test [15], in test [16] and in [17].
